Records with an inconclusive call do not appear. Calls of active or inactive are those of the source. How the source made its calls: active means hit-call score of the fitted dose curve at least 0.9, where 1 is the maximum; inconclusive means response in the unintended direction; inactive means score below 0.9.
These compounds were tested against Estrogen receptor beta (Homo sapiens) (UniProt Q92731) (assay: OT_ER_ERbERb_0480: Odyssey Thera (OT) 8-hour HEK293T Protein-Complementation Assay for Estrogen Receptor-beta/-beta Homodimer (AID 2283357);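 further: active means signal gain over DMSO baseline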).
Sequence of Estrogen receptor beta (Homo sapiens) (Q92731 whole entry, looked up, the tested form may be a part): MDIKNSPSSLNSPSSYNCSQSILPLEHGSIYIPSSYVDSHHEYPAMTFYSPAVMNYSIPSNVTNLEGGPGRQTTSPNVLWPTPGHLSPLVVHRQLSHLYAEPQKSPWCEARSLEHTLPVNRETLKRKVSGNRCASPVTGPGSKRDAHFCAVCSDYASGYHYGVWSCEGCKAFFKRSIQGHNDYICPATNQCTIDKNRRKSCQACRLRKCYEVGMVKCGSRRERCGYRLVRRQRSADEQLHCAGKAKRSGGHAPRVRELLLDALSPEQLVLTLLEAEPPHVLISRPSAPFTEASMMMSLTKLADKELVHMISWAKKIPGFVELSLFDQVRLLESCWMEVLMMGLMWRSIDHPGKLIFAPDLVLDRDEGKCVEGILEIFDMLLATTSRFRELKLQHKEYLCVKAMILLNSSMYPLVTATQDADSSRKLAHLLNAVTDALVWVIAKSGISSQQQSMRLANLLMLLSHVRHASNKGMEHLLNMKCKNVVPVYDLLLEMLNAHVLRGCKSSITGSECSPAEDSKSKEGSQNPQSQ
Outline: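 Fluorescence intensity, nuclear for agonists and nuclear plus cytoplasmic for antagonists, was quantified by laser scanning cytometry versus vehicle after 8 h treatment. The cells were HEK293T stably carrying ER beta LBD fragment-complementation partners.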

**Q.** C=C(C)[C@@H]1CC=C(C)C(=O)C1 was tested. Which outcome did it give?
**A.** Its outcome is “inactive”.

**Q.** Which outcome does the source give for CCCCCC(C=O)=Cc1ccccc1 here?
**A.** The outcome was “inactive”.

**Q.** Which outcome does the source give for CCC1(C)NC(=O)NC1=O (centres undefined) here?
**A.** Its outcome is “inactive”.

**Q.** For C#CC(C)(O)CC(C)C (centres undefined), which outcome is on record?
**A.** Its outcome is “inactive”.

**Q.** With O=Cc1ccccc1S(=O)(=O)O as the compound, how does the outcome read?
**A.** Its outcome is “inactive”.

**Q.** Clc1ccc(C(c2ccccc2Cl)C(Cl)Cl)cc1 (centres undefined) was tested. Which AC50 did it give?
**A.** Its AC50 is 3.87 µM (active).

**Q.** With CC(C)CCCCCCCCCCCCCCC(=O)O as the compound, how does the outcome read?
**A.** Its outcome is “inactive”.

**Q.** How did the outcome turn out when Cc1cc(S(=O)(=O)O)ccc1N=Nc1c(O)ccc2ccccc12 was run?
**A.** The outcome was “inactive”.

**Q.** With C[Si](C)(C)O[Si](C)(C)C as the compound, how does the outcome read?
**A.** The outcome was “inactive”.

**Q.** CC1CC(O)CC(C)(C)C1 (centres undefined) was tested. Which outcome did it give?
**A.** The outcome was “inactive”.

**Q.** With CN1C(=O)c2ccccc2C1=O as the compound, how does the outcome read?
**A.** Its outcome is “inactive”.

**Q.** Which outcome does the source give for OCC#CCO here?
**A.** The outcome was “inactive”.

**Q.** CCCC(=O)OC(C)(C)Cc1ccccc1 was tested. Which outcome did it give?
**A.** Its outcome is “inactive”.

**Q.** O=C1NC2NC(=O)NC2N1 (centres undefined) was tested. Which AC50 did it give?
**A.** The AC50 was 22.1 µM (active).

**Q.** For O=C(c1ccccc1)C(O)c1ccccc1 (centres undefined), which outcome is on record?
**A.** Its outcome is “inactive”.

**Q.** Which outcome does the source give for CCCCCCCCCC(=O)OC here?
**A.** The outcome was “inactive”.

**Q.** O=P(O)(O)O was tested. Which outcome did it give?
**A.** Its outcome is “inactive”.

**Q.** Which outcome does the source give for O=C(CC(=O)c1ccccc1)c1ccccc1 here?
**A.** Its outcome is “inactive”.

**Q.** How did the outcome turn out when CC(CN=Cc1ccccc1O)N=Cc1ccccc1O (centres undefined) was run?
**A.** Its outcome is “inactive”.

**Q.** How did the outcome turn out when ON=C1CCCCC1 was run?
**A.** Its outcome is “inactive”.

**Q.** For CC(C)c1ccccc1O, which outcome is on record?
**A.** Its outcome is “inactive”.

**Q.** Which outcome does the source give for C=C1CC[C@H](O)C/C1=C/C=C1\CCC[C@]2(C)[C@@H]([C@H](C)/C=C/[C@H](C)C(C)C)CC[C@@H]12 here?
**A.** The outcome was “inactive”.

**Q.** With CCOC(=O)c1ccc(N)cc1 as the compound, how does the outcome read?
**A.** The outcome was “inactive”.

**Q.** Which outcome does the source give for COc1ccccc1N=Nc1c(S(=O)(=O)O)cc2cc(S(=O)(=O)O)cc(NC(C)=O)c2c1O here?
**A.** Its outcome is “inactive”.

**Q.** Which outcome does the source give for [O-]n1ccccc1=S.[O-]n1ccccc1=S.[Zn+2] here?
**A.** The outcome was “inactive”.

These compounds were tested against human Peroxisome Proliferator-activated Receptor alpha (PPARa), PPARA (gene 5465) (UniProt Q07869) (assay: NVS_NR_hPPARa: NovaScreen (NVS) Nuclear Receptor Binding Assay for human Peroxisome Proliferator-activated Receptor alpha (PPARa) (AID 2283359);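 further: activity means loss of TR-FRET signal versus DMSO baseline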).
Sequence of human Peroxisome Proliferator-activated Receptor alpha (PPARa), PPARA (gene 5465) (Q07869 whole entry, looked up): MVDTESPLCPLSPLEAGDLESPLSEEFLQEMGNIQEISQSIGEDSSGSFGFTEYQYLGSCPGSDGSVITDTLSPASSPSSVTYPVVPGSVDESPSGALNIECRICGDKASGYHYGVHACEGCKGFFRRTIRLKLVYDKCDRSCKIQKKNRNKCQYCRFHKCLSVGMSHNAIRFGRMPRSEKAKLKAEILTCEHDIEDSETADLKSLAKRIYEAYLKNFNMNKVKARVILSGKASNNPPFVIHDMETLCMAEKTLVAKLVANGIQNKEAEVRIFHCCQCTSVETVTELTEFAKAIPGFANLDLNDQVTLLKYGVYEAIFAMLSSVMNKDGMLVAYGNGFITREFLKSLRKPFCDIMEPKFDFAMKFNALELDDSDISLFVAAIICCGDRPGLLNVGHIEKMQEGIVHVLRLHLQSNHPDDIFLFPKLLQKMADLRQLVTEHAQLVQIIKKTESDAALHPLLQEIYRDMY
Outline: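 Cell-free TR-FRET binding assay with extracted PPARα protein, read 1 h after dosing. Primary screen in duplicate at 25 uM, with actives retested in concentration series. Loss of signal versus DMSO.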

**Q.** How did the outcome turn out when CCCCCC(C=O)=Cc1ccccc1 was run?
**A.** Its outcome is “inactive”.

**Q.** Which outcome does the source give for Clc1ccc(C(c2ccccc2Cl)C(Cl)Cl)cc1 (centres undefined) here?
**A.** Its outcome is “inactive”.

**Q.** How did the outcome turn out when CC(C)CCCCCCCCCCCCCCC(=O)O was run?
**A.** The outcome was “inactive”.

**Q.** How did the outcome turn out when CCCCCCCC/C=C\CCCCCCCC(=O)OCC was run?
**A.** Its outcome is “inactive”.

**Q.** How did the outcome turn out when O=P(O)(O)O was run?
**A.** Its outcome is “inactive”.

Each compound was assayed against PGR (gene 5241) (UniProt P06401) (assay: NVS_NR_hPR: NovaScreen (NVS) Nuclear Receptor Binding Assay for human Progestron Receptor (PR) (AID 2283360);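 further: active means loss of bound radioligand signal versus DMSO baseline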).
Sequence of PGR (gene 5241) (P06401 whole entry, looked up): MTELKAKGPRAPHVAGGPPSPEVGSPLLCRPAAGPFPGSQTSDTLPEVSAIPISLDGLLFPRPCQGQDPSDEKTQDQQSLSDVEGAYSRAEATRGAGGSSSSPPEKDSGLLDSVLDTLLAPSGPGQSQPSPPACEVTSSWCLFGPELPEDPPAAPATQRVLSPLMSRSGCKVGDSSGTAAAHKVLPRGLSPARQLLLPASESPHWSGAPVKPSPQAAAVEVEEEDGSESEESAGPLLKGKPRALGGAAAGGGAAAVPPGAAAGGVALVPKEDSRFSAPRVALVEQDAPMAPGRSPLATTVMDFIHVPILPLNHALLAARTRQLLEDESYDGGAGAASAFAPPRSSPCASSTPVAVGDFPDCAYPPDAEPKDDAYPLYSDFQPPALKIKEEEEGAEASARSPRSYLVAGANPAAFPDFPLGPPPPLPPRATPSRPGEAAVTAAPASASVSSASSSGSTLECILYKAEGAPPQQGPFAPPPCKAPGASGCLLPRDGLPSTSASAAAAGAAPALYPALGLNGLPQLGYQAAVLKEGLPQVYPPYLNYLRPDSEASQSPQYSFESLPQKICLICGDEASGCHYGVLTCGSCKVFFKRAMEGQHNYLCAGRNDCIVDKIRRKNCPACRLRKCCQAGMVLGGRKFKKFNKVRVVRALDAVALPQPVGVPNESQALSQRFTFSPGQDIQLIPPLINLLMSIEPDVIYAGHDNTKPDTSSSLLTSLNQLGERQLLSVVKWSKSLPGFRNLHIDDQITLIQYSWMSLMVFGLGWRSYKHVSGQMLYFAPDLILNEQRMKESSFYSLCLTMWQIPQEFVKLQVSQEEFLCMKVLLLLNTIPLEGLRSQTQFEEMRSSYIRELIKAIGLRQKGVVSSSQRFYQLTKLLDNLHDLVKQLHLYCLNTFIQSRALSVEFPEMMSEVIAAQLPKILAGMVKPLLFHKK
Outline: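 Radioligand competition binding on receptor extracted from T47D cells, read by scintillation counting 18 h after dosing. Loss of signal versus DMSO; primary screen in duplicate at 25 uM, actives followed in concentration series.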

**Q.** CCC(C)c1cc([N+](=O)[O-])cc([N+](=O)[O-])c1OC(=O)OC(C)C (centres undefined) was tested. Which outcome did it give?
**A.** Its outcome is “inactive”.

**Q.** For ClC(c1ccccc1)(c1ccccc1)c1ccccc1, which outcome is on record?
**A.** Its outcome is “inactive”.

**Q.** C=C(C)C(=O)OCCOCCOCCOC(=O)C(=C)C was tested. Which outcome did it give?
**A.** The outcome was “inactive”.

**Q.** Which outcome does the source give for CS(=O)(=O)c1ccc(C2=C(c3ccccc3)C(=O)OC2)cc1 here?
**A.** Its outcome is “inactive”.

Each compound was assayed against Retinoic acid receptor alpha (Homo sapiens) (UniProt P10276) (assay: NVS_NR_hRARa_Agonist: NovaScreen (NVS) Nuclear Receptor Binding Assay for human Retinoic Acid Alpha Receptor Agonism (RAR) (AID 2283361)).
Sequence of Retinoic acid receptor alpha (Homo sapiens) (P10276 whole entry, looked up): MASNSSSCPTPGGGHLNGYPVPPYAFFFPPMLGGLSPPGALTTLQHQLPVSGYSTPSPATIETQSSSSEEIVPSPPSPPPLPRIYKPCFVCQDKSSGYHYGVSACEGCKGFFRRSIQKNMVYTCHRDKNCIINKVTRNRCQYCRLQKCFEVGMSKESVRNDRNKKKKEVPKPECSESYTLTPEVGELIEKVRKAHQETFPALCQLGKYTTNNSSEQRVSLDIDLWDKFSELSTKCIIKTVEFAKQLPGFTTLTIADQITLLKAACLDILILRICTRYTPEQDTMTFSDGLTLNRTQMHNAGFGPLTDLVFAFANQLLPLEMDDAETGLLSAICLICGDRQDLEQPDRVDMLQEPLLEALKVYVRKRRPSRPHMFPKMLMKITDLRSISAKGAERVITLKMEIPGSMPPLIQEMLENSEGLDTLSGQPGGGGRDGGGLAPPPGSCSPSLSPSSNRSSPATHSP
Outline: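 Cell-free TR-FRET binding readout with extracted receptor protein, read 2 hours after dosing; gain-of-signal fitted relative to DMSO. Screened in duplicate at 25 uM, actives then run in concentration-response.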

**Q.** How did the AC50 turn out when Cc1cc(S(=O)(=O)O)ccc1N=Nc1c(O)ccc2ccccc12 was run?
**A.** The AC50 was 23.5 µM (active).

**Q.** How did the outcome turn out when O=C(CC(=O)c1ccccc1)c1ccccc1 was run?
**A.** Its outcome is “inactive”.

**Q.** How did the outcome turn out when [O-]n1ccccc1=S.[O-]n1ccccc1=S.[Zn+2] was run?
**A.** Its outcome is “inactive”.

Each compound was assayed against human Thyroid Receptor Alpha (TRa), THRA (gene 7067) (UniProt P10827) (assay: NVS_NR_hTRa_Antagonist: NovaScreen (NVS) Nuclear Receptor Binding Assay for human Thyroid Receptor Alpha Antagonism (TRa) (AID 2283362);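 further: activity is loss of signal relative to DMSO baseline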).
Sequence of human Thyroid Receptor Alpha (TRa), THRA (gene 7067) (P10827 whole entry, looked up): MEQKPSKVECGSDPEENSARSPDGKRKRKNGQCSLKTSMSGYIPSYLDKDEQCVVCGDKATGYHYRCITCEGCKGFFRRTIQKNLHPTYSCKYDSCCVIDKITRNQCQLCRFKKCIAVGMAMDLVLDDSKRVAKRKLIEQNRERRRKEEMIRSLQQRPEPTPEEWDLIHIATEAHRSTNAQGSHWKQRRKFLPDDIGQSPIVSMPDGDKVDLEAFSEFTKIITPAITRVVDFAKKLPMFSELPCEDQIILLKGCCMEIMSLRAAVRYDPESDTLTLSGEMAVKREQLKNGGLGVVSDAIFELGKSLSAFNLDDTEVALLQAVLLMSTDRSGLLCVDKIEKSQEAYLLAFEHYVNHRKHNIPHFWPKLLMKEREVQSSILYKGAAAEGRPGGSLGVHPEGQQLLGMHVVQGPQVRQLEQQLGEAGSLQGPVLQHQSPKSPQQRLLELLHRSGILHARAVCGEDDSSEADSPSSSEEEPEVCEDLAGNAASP
Outline: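 AlphaLISA chemiluminescent immunoassay readout, taken 1 h post-dosing in a cell-free system with extracted protein. Activity was scored as signal loss against DMSO negative control, from duplicate single-concentration (25 uM) testing followed by concentration-response follow-up.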

**Q.** For Cc1cc(S(=O)(=O)O)ccc1N=Nc1c(O)ccc2ccccc12, which AC50 is on record?
**A.** Its AC50 is 17.6 µM (active).

**Q.** CC1(C)C(=O)N(Cl)C(=O)N1Br was tested. Which outcome did it give?
**A.** Its outcome is “inactive”.

**Q.** How did the outcome turn out when CC(CN=Cc1ccccc1O)N=Cc1ccccc1O (centres undefined) was run?
**A.** Its outcome is “inactive”.

**Q.** Which outcome does the source give for Oc1ccc2cc(SSc3ccc4cc(O)ccc4c3)ccc2c1 here?
**A.** The outcome was “inactive”.

**Q.** COc1ccccc1N=Nc1c(S(=O)(=O)O)cc2cc(S(=O)(=O)O)cc(NC(C)=O)c2c1O was tested. Which AC50 did it give?
**A.** Its AC50 is 8.29 µM (active).

**Q.** For [O-]n1ccccc1=S.[O-]n1ccccc1=S.[Zn+2], which AC50 is on record?
**A.** The AC50 was 1.1 µM (active).

What follows are compounds tested against Glucocorticoid receptor (Homo sapiens) (UniProt P04150) (assay: NVS_NR_hGR: NovaScreen (NVS) Nuclear Receptor Binding Assay for human Glucocorticoid Receptor (GR) (AID 2283363);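 on AC50: activity is loss of specific radioligand binding signal relative to DMSO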).
Sequence of Glucocorticoid receptor (Homo sapiens) (P04150 whole entry, looked up): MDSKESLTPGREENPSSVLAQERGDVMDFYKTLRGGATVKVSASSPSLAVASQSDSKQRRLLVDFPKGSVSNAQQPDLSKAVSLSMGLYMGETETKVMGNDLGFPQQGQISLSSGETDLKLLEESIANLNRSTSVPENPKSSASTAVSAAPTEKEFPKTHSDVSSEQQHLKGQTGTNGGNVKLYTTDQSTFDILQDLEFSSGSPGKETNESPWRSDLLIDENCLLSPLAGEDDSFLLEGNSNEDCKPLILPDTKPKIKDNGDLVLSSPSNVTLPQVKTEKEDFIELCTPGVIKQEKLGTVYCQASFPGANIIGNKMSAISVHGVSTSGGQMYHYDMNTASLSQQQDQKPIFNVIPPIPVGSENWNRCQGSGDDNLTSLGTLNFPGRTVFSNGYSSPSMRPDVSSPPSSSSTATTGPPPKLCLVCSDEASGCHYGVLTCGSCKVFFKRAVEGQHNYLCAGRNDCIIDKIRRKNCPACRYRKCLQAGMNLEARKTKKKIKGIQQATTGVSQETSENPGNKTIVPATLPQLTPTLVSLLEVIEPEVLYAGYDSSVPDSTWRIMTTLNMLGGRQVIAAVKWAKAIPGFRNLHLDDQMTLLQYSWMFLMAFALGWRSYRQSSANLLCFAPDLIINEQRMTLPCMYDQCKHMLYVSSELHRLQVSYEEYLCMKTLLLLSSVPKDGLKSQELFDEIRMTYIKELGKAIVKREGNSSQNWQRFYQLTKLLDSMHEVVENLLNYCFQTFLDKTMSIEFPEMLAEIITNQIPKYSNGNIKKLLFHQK
Outline: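 Cell-free radioligand displacement assay on extracted human GR, read 16 h after dosing by filter-based scintillation counting. Screened in duplicate at 25 uM, then concentration series for actives; loss of signal versus DMSO baseline.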

**Q.** With CCOc1ccc(NC(=O)CC(C)=O)cc1 as the compound, how does the AC50 read?
**A.** The AC50 was 1.99 µM (active).

**Q.** CCC(C)c1cc([N+](=O)[O-])cc([N+](=O)[O-])c1OC(=O)OC(C)C (centres undefined) was tested. Which AC50 did it give?
**A.** Its AC50 is 5.81 µM (active).

**Q.** Cc1ccc(S(N)(=O)=O)cc1 was tested. Which outcome did it give?
**A.** The outcome was “inactive”.

**Q.** For CCCCCCCCc1ccc(S(=O)(=O)O)cc1, which AC50 is on record?
**A.** The AC50 was 17 µM (active).

**Q.** For C=C1CC[C@H](O)C/C1=C/C=C1\CCC[C@]2(C)[C@@H]([C@H](C)/C=C/[C@H](C)C(C)C)CC[C@@H]12, which AC50 is on record?
**A.** The AC50 was 25 µM (active).

**Q.** Which AC50 does the source give for [O-]n1ccccc1=S.[O-]n1ccccc1=S.[Zn+2] here?
**A.** The AC50 was 0.776 µM (active).

— PubChem BioAssay (EPA / NIEHS)
